This is a sample that favours compounds with a hit; in the whole collection about 7.9% have one here.
HT1080 IDH1KD tx – qHTS for induction of synthetic lethality in tumor cells producing 2HG: qHTS for the HT-1080-IDH1KD cell line | AID 686971, 2013 | 360,000 compounds, 2% hits | HT-1080 IDH1 knockdown viability, ATP luminescence, 48 h | Potency, µM (series often up to 46.1 µM), inactives show top-dose activity, negative = toxicity, hits mostly cytotoxic;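 note: 0% = DMSO wells and -100% = cell-free medium wells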
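Cytotoxicity counter-line: IDH1KD HT-1080, 48 h, CellTiter-Glo. Curves classed by r2, magnitude and activity.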
KB-3-1 tox – qHTS assay for MDR1-selective chemotherapeutics: Primary screen using the parental adenocarcinoma cell KB-3-1; KB-3-1 viability, CellTiter-Glo ATP luminescence, 72 h; Potency, µM (titrated, usually from 46.1 µM), usual class: cytotoxic; 400,000 compounds, 1.4% hits; note: % is set by controls: 0 for no effect and ±100 for the full control effect; nearly all actives have a fitted effect of over 60% in size
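Cells are dispensed, compounds pinned in, plates held at 37 °C for 72 h, then CellTiter-Glo is added and luminescence read after 10 minutes. Cell line: parental KB-3-1 in phenol-red-free DMEM, 10% FBS.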
SW480 rerep – A quantitative high throughput screen for small molecules that induce DNA re-replication in SW480 colon adenocarcinoma cells | SW480 DNA re-replication, Hoechst DNA content imaging, 48 h | 340,000 compounds, 1.8% hits | Potency, µM (highest dose often 46.1 µM), for inactives: top-dose re-replication activation, most hits filed as activators; note: % of control where 0% means no effect; nearly all actives have a fitted effect of over 55% in size
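First, 250 cells per well were seeded. Next, compound or vehicle (23 nL) was pinned in, plates sat 48 hr at 37 C. Finally Hoechst was added for 40 min before fluorescence scanning.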
HT1080-NT tox – qHTS for induction of synthetic lethality in tumor cells producing 2HG: qHTS for the HT-1080-NT fibrosarcoma cell line. HT-1080-NT fibrosarcoma viability, CellTiter-Glo ATP luminescence, 48 h. Potency, µM (doses to about 46.1 µM), for inactives: at the top dose activity, negative = less viability, most hits filed as cytotoxic. 360,000 compounds, 1.6% hits. AID 686970, 2013;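 note: NT is the 2HG producing partner of a matched IDH1 knockdown line; 0% = DMSO-treated cells and -100% = media-only wells without cells; nearly all actives have a fitted effect of over 55% in size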
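HT-1080-NT fibrosarcoma cells (2HG-overproducing), 750 cells/well in RPMI with 5% FBS, dosed after 2 h and incubated 48 h at 37C. CellTiter-Glo luminescence normalized to DMSO and no-cell wells; concentration-response curves fitted and classed.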
MCF10A rerep – A quantitative high throughput screen for small molecules that induce DNA re-replication in MCF 10a normal breast cells; MCF 10A DNA re-replication, Hoechst nuclear intensity, 48 h; Potency, µM (series often up to 46.1 µM), for inactives: at the highest dose activity, positive = re-replication, actives largely listed as activators; 350,000 compounds, 2.9% hits; AID 624296, 2012; note: % of control where 0% means no effect; nearly all actives have a fitted effect of over 50% in size
KB-V1 cytotox – qHTS assay for MDR1-selective chemotherapeutics: Primary screen using the drug-selected MDR subline cells KB-V1 | Potency, µM (series often up to 46.1 µM), usual class: cytotoxic | AID 1347076, 2019 | KB-V1 MDR cells viability, CellTiter-Glo, 72 h | 400,000 compounds, 3.4% hits; note: % is set by controls: 0 for no effect and ±100 for the full control effect; nearly all actives have a fitted effect of over 60% in size
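qHTS viability screen in drug-selected KB-V1 MDR cells: 72 h compound treatment at 37 degrees C, ATP luminescence end point.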
* hit, by the source's call. Calls come from the whole dose curve; as a rule, active = well fitted curve in the direction sought with a large enough effect; inconclusive = small, poorly fitted or top-dose-only effect, or another doubt; inactive = no such curve, though single readings can be large; an effect the other way counts as inactive or inconclusive. Potency is the fitted concentration of half-maximal effect.

How did CCOC(=O)c1cnc(-n2nc(C)cc2C)nc1N(CC)CC do in these assays?
HT1080 IDH1KD tx: 1.58µM*; KB-3-1 tox: inactive; SW480 rerep: inconclusive; HT1080-NT tox: inconclusive; MCF10A rerep: -1.1%; KB-V1 cytotox: 1.64µM*

Results for CCCCC(=O)NC(c1ccccc1)c1ccc2cccnc2c1O (stereo not given) ?
HT1080 IDH1KD tx: inconclusive; KB-3-1 tox: inconclusive; SW480 rerep: 0.517µM*; HT1080-NT tox: inconclusive; MCF10A rerep: inconclusive; KB-V1 cytotox: 13µM*

How did CCOC(=O)c1sc2ccccc2c1S(=O)(=O)Nc1ccc(N(C)C)cc1 do in these assays?
KB-3-1 tox: inconclusive; KB-V1 cytotox: inactive

Results for COc1ccccc1C#Cc1ccc2c(=O)c3ccccc3n(C)c2c1 ?
HT1080 IDH1KD tx: 24.5%; KB-3-1 tox: inactive; SW480 rerep: -4.3%; HT1080-NT tox: 25.2%; MCF10A rerep: 20.6µM*; KB-V1 cytotox: inactive

Results for CCCNC(=O)c1ccccc1NC(=O)COc1ccc(OC)cc1 ?
HT1080 IDH1KD tx: -2.5%; KB-3-1 tox: inactive; SW480 rerep: -4.0%; HT1080-NT tox: -6.5%; MCF10A rerep: 0.1%; KB-V1 cytotox: 4.61µM*

How did O=C(NCc1ccccc1)c1cc(C2COCCN2C(=O)c2ccc(Cl)cc2)on1 (stereo not given) do in these assays?
HT1080 IDH1KD tx: 12.4%; KB-3-1 tox: inactive; HT1080-NT tox: 13.1%; KB-V1 cytotox: inactive

What do the screens show for `O=C(NCCCN1CCN(c2ccccc2)CC1)c1nnc(Cc2ccc(F)cc2)o1`?
KB-3-1 tox: inactive; KB-V1 cytotox: inactive

How did O=C1CC(C(=O)N(CC2CCCO2)C(C(=O)NC2CCCCC2)c2ccncc2)CS1 (stereo not given) do in these assays?
HT1080 IDH1KD tx: -4.5%; KB-3-1 tox: inactive; SW480 rerep: 5.4%; HT1080-NT tox: 2.4%; MCF10A rerep: 7.7%; KB-V1 cytotox: inactive

Results for O=C(NC1CCCCC1)C(c1cc2ccccc2o1)N1CCOCC1 (stereo not given) ?
HT1080 IDH1KD tx: 15.4%; KB-3-1 tox: inactive; HT1080-NT tox: 13.1%; KB-V1 cytotox: inactive

How did Nc1nc(NCc2ccco2)nc(Nc2ccccc2)c1[N+](=O)[O-] do in these assays?
HT1080 IDH1KD tx: 3.6%; KB-3-1 tox: inactive; SW480 rerep: -9.4%; HT1080-NT tox: -0.9%; MCF10A rerep: -0.9%; KB-V1 cytotox: inconclusive

What do the screens show for `CN1CCc2c(OCC(=O)N3CCCc4ccccc43)cccc2C1=O`?
HT1080 IDH1KD tx: 0.6%; KB-3-1 tox: inactive; SW480 rerep: inconclusive; HT1080-NT tox: -6.1%; MCF10A rerep: 8.6%; KB-V1 cytotox: inconclusive

How did CCCN1CCN(CCCNC(=O)c2cc3c(=O)[nH]c4ccc(C)cc4c3s2)CC1 do in these assays?
HT1080 IDH1KD tx: 25.9µM*; KB-3-1 tox: inactive; SW480 rerep: 28.1%; HT1080-NT tox: 20.6µM*; MCF10A rerep: 23.7%; KB-V1 cytotox: inactive

What do the screens show for `Cn1c(=O)n(C)c2cc(NS(=O)(=O)c3ccc(Cl)cc3)c(NCc3ccccc3)cc21`?
KB-3-1 tox: inconclusive; KB-V1 cytotox: inactive

Results for COC(=O)C/C(O)=C(/N=Nc1cccc(C(F)(F)F)c1)C(=O)OC ?
HT1080 IDH1KD tx: 0.6%; KB-3-1 tox: inactive; SW480 rerep: inconclusive; HT1080-NT tox: 0.7%; MCF10A rerep: 5.8µM*; KB-V1 cytotox: inactive

What do the screens show for `CCOc1ccc(-c2cc3c(=O)n(Cc4nc(-c5ccc(OC)cc5OC)oc4C)ccn3n2)cc1Cl`?
KB-3-1 tox: inactive; KB-V1 cytotox: inactive

How did Cn1c(SCC(=O)c2ccc(F)cc2)nnc1-c1ccccc1Br do in these assays?
KB-3-1 tox: inconclusive; KB-V1 cytotox: 23.1µM*

What do the screens show for `COc1ccccc1NC(=O)C(=O)NCC1CCCN1S(=O)(=O)c1cccs1` (stereo not given)?
HT1080 IDH1KD tx: 8.8%; KB-3-1 tox: inactive; SW480 rerep: -1.9%; HT1080-NT tox: 11.7%; MCF10A rerep: 12.5%; KB-V1 cytotox: 4.61µM*

Results for COc1ccc(CCNC(=O)C2CC(c3ccc(C(F)(F)F)cc3)=NO2)cc1 (stereo not given) ?
HT1080 IDH1KD tx: 6.4%; KB-3-1 tox: inactive; SW480 rerep: -8.2%; HT1080-NT tox: 11.4%; MCF10A rerep: -5.6%; KB-V1 cytotox: inactive

How did FC1(F)Oc2ccc(-c3ccc4ncnc(NCc5cccs5)c4c3)cc2O1 do in these assays?
KB-3-1 tox: inconclusive; KB-V1 cytotox: inactive

What do the screens show for `O=C(CSc1nnc(-c2cccs2)o1)c1cccs1`?
HT1080 IDH1KD tx: 4.4%; KB-3-1 tox: inactive; SW480 rerep: inconclusive; HT1080-NT tox: 0.0%; MCF10A rerep: 3.66µM*; KB-V1 cytotox: inactive

Results for Cc1ccc2c(Cl)c(C(=O)Nc3ccc4c(c3)OCO4)sc2c1 ?
HT1080 IDH1KD tx: 22.6%; KB-3-1 tox: inactive; SW480 rerep: 20.6µM*; HT1080-NT tox: 22.1%; MCF10A rerep: inconclusive; KB-V1 cytotox: inactive

What do the screens show for `C1=Nc2ccccc2/C1=C/c1ccccc1`?
KB-3-1 tox: inconclusive; KB-V1 cytotox: inactive

Results for CCN(C(=O)Cn1c(SCC(=O)Nc2ccc(OC)cc2)nc2ccccc21)c1cccc(C)c1 ?
KB-3-1 tox: inactive; KB-V1 cytotox: inactive

How did O=C1/C(=C/c2ccc(O)cc2)COc2ccccc21 do in these assays?
HT1080 IDH1KD tx: inconclusive; KB-3-1 tox: inactive; SW480 rerep: 18.4µM*; HT1080-NT tox: inconclusive; MCF10A rerep: inconclusive; KB-V1 cytotox: inactive

What do the screens show for `O=C(Nc1cc(Oc2ccc(Cl)cc2)cc([N+](=O)[O-])c1)c1ccco1`?
HT1080 IDH1KD tx: inconclusive; KB-3-1 tox: inactive; SW480 rerep: -0.1%; HT1080-NT tox: inconclusive; MCF10A rerep: 16.4µM*; KB-V1 cytotox: inactive
